Growth data for eight compounds are collected here from PubChem BioAssay (NCI).

Assay in all cases: NCI-60 one-dose screen, 48 h (100 = growth as untreated, 0 = no growth, -100 = all killed)
Conditions in all cases: 10 µM unless noted

Experiment [1] concerns HCT-15 colon.
The test system of experiment [2] is HT29 colon.
Experiment [3] has as its system SNB-75 CNS.
Experiment [4] has as its system SNB-19 CNS.
The test system of experiment [5] is U251 CNS.
Experiment [6] concerns PC-3 prostate.
For experiment [7], the system named is SK-MEL-5 melanoma.
Experiment [8] deals with UACC-62 melanoma.
Experiment [9] relates to LOX IMVI melanoma.
The test system of experiment [10] is SK-MEL-28 melanoma.
Experiment [11] relates to SK-MEL-2 melanoma.
The test system of experiment [12] is EKVX NSCLC.
In experiment [13] the test system is SN12C renal.
For experiment [14], the system named is UO-31 renal.
The test system of experiment [15] is TK-10 renal.
The test system of experiment [16] is ACHN renal.
For experiment [17], the system named is CAKI-1 renal.
Experiment [18] relates to A498 renal.
Experiment [19] deals with CCRF-CEM leukemia.
The subject of experiment [20] is MOLT-4 leukemia.

SMILES strings stand for the structures. The panel holds about 83,000 compounds, 20% with a hit somewhere; the sample as a whole holds those more often.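 Treatment: one concentration, 48 hours, 96-well format. Scoring: percent growth, with anything below 10 considered active.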 Unmarked numbers belong to inactive results. Calls of active or inactive are those of the source.

In the case of `C=C(C)[C@@H]1CC[C@]2(COCCCNCCCN)CC[C@]3(C)[C@H](CC[C@@H]4[C@@]5(C)CC[C@H](O)C(C)(C)[C@@H]5CC[C@]43C)[C@@H]12`, the growth is -78% (active) in [1]; -62.6% (active) in experiment [2]; -86.6% (active) in experiment [3]; -91% (active) in experiment [4]; -73.4% (active) in experiment [5]; -74.4% (active) in experiment [6]. Besides, the growth in [7] was -63.5% (active); in experiment [8] it was -89.6% (active); in experiment [9] it was -80.7% (active); in experiment [10], -92.8% (active); in experiment [11], 99.1%; in experiment [12], -84.2% (active). Moreover, the growth was -78.8% (active) in [13]; -93% (active) in [14]; -85.5% (active) in experiment [15]; -98.6% (active) in [16]; -85.6% (active) in experiment [17]; -16.1% (active) in [18]. Moreover, the values for the growth in experiment [19] and in experiment [20] were -40.2% (active) and -34.5% (active), respectively.

Turning to `CN(C)S(=O)(=O)c1ccc(-c2nc(C(Cl)Cl)nc3cc(-c4ccc(F)cc4)nn23)cc1`, the growth was -35.7% (active) in [1]; -5.58% (active) in experiment [2]; 48.3% in experiment [3]; 23.5% in [4]; 2.76% (active) in [5]; 26.7% in experiment [6]. Further, the growth in [7] was 55.1%; in experiment [8], 26%; in experiment [9], -6.07% (active); in [10], 27.1%; in experiment [11], 9.25% (active); in [12], 22.7%. Moreover, the growth in [13] is 24.3%; in experiment [14], 44.3%; in experiment [15], 29.5%; in experiment [16], 5.28% (active); in experiment [17], 3.68% (active); in [18] it was 49.7%. For the same compound, the results for the growth in experiment [19] and in experiment [20] were 21.7% and 3.19% (active), respectively.

Turning to `CCC1=Cc2c(OC)cccc2OC12C=Cc1c(OC)cccc1O2` (stereo not given), the growth is 13.4% in [1]; 4.59% (active) in experiment [2]; 18.6% in experiment [3]; 24.8% in experiment [4]; 24.7% in [5]; 36.1% in experiment [6]. Besides, the growth was 25.7% in experiment [7]; 26.2% in experiment [8]; 28.4% in experiment [9]; 52% in experiment [10]; 65.8% in experiment [11]; 52.4% in [12]. In addition, the growth in experiment [13] was 42%; in experiment [14], 39.8%; in experiment [15], 101%; in experiment [16], 35.9%; in experiment [17], 28.4%; in experiment [18] it was 6.92% (active). Moreover, the growth in experiment [20] was 15.8%.

With `CCCCOc1ccc(S(=O)(=O)N2CCN(c3nc(C)cc(N4CCOCC4)n3)CC2)cc1`, the growth in experiment [1] is 5.32% (active); in experiment [2], -35.5% (active); in experiment [3], 2.51% (active); in experiment [4], 62.6%; in experiment [5], 18.8%; in [6] it was 36.4%. Besides, the growth in [7] is 84%; in experiment [8], -23.6% (active); in [9], -71.5% (active); in experiment [10], -2.33% (active); in experiment [11], -8.8% (active); in experiment [12] it was 39.9%. Also, the growth in experiment [13] was 40.4%; in experiment [14], 17.4%; in [15], 33.6%; in experiment [16] it was 15.3%; in experiment [17], 19.8%; in experiment [18], 37.1%. Moreover, the growth in [19] was 60.3%; in experiment [20], 26.1%.

Turning to `CNC(=O)c1cc(N2CCc3cc(NC(=O)Nc4ccc(N5CCOCC5)c(C(F)(F)F)c4)ccc32)ccn1`, the growth in experiment [1] was 5.54% (active); in experiment [2], 28.5%; in experiment [3], 38.6%; in experiment [4] it was 23.1%; in experiment [5] it was 29.2%; in [6] it was 7.98% (active). Besides, the growth in experiment [7] was 12.9%; in [8] it was -29.8% (active); in experiment [9], 12.5%; in experiment [10] it was 49.8%; in experiment [11], 45.6%; in [12], 59.6%. Further, the growth is 15% in experiment [13]; 16.9% in experiment [14]; 80.8% in [15]; 26.3% in [16]; 44.3% in [17]; 60% in experiment [18]. Besides, in experiment [20], the growth is 22.9%.

As for `COc1ccc2c(c1)c(/C=N/Nc1ccnc3cc(Cl)ccc13)cn2C`, the growth was -85.3% (active) in experiment [1]; -44.8% (active) in [2]; -91.2% (active) in experiment [3]; -68.1% (active) in experiment [4]; -80.1% (active) in [5]; -83.8% (active) in experiment [6]. For the same compound, the growth was -95% (active) in [7]; -57.7% (active) in [8]; -78.7% (active) in experiment [9]; -85.2% (active) in experiment [10]; -80.8% (active) in experiment [11]; -81.2% (active) in experiment [12]. In addition, the growth was -81.5% (active) in experiment [13]; -89.5% (active) in experiment [14]; -79.9% (active) in [15]; -97.3% (active) in [16]; -92% (active) in experiment [17]; -90% (active) in [18]. Besides, the growth in experiment [20] is -49.6% (active).

With `CNC(=O)c1cc(-n2ccc3cc(NC(=O)Nc4ccc(N5CCN(C)CC5)c(C(F)(F)F)c4)ccc32)ccn1`, the growth was 23.8% in experiment [1]; 0.845% (active) in experiment [2]; 56.3% in experiment [3]; 83.1% in experiment [4]; 46.6% in [5]; 60.8% in experiment [6]. Besides, the growth in experiment [7] was 79%; in experiment [8], 98.7%; in [9], -72.8% (active); in experiment [10], -85.6% (active); in [11] it was 87.2%; in experiment [12], 84.5%. For the same compound, the growth in experiment [13] was 94.6%; in experiment [14], 42%; in experiment [15], 121%; in experiment [16] it was 77.4%; in experiment [17], 85.8%; in experiment [19] it was 7.32% (active). The growth in experiment [20] is -12.8% (active).

Consider `CCCCc1nc2c(N)nc3ccccc3c2n1Cc1ccc(OC)cc1`, for which the growth was 58.3% in experiment [1]; 32.9% in experiment [2]; 66.2% in experiment [3]; 76% in [4]; 67.9% in experiment [5]; 43.5% in experiment [6]. Besides, the growth in experiment [7] was 47.3%; in [8], 68.2%; in [9], 75%; in [10], 90.2%; in [11] it was 71.6%; in experiment [12], 58.5%. Further, the growth in experiment [13] is 71.5%; in experiment [14], 40.2%; in experiment [15] it was 68.3%; in experiment [16], 76.9%; in experiment [17], 52.2%; in experiment [18], 35.7%. The growth in experiment [20] was 36.8%.
